# Rows were chosen to be rich in hits. Some 18% of all compounds tested hit in one or more screens of this group.
# DT40 TDP1 no CPT – qHTS for Inhibitors of human tyrosyl-DNA phosphodiesterase 1 (TDP1): qHTS in cells in absence of CPT; DT40 Tdp1-/- hTDP1 cells, no CPT, ATP luminescence, 48 h; Potency, µM (highest dose often 46.2 µM), actives largely listed as inhibitors; actives 15% (n = 420,000); AID 686978, 2013; also: nearly all actives have a fitted effect of over 55% in size
#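 Chicken DT40 Tdp1-/- cells stably complemented with human TDP1 were seeded at 400 cells/well with DMSO in place of 20 nM camptothecin. After compound pinning, cells grew at least 48 hr at 37 °C; viability read by CellTiter-Glo luminescence.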
# TDP1 inh – blocks human tyrosyl-DNA phosphodiesterase 1 | Q9NUW8 | actives 0.28% (n = 350,000) | recombinant TDP1, AlphaScreen DNA substrate cleavage | Potency, µM (doses to about 130 µM), hits mostly inhibitors; also: nearly all actives have a fitted effect of over 40% in size
# Target sequence (Q9NUW8 whole entry, looked up): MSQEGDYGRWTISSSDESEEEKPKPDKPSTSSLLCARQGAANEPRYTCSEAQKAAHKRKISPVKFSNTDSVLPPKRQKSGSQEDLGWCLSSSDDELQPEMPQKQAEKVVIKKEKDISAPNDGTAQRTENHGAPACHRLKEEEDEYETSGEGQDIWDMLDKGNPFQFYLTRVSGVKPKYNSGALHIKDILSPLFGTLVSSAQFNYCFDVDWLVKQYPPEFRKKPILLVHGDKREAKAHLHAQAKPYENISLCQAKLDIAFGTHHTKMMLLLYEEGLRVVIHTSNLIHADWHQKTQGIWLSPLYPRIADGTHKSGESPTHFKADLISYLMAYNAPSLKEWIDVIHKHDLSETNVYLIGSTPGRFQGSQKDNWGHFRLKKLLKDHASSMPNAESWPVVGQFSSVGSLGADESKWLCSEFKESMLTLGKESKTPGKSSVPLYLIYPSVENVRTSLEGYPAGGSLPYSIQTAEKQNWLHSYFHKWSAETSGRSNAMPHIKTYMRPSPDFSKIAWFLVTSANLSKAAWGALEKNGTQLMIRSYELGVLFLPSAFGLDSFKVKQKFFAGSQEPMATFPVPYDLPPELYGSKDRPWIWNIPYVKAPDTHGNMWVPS
#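 Here, a 5' biotin and 3' phosphotyrosine-FITC DNA oligonucleotide reports Tdp1 activity: intact substrate bridges AlphaScreen beads, while cleavage leaves a 3' phosphate and drops signal. All incubations at room temperature.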
# DT40 TDP1 CPT – growth inhibition of DT40 Tdp1-/-;hTDP1 cells with camptothecin (screen for TDP1 inhibitors) | Potency, µM (series often up to 46.2 µM), hits mostly inhibitors | actives 12% (n = 420,000) | chicken DT40 Tdp1-/-;hTDP1 cells + 20 nM CPT, ATP luminescence, 48 h; also: nearly all actives have a fitted effect of over 55% in size
#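 Chicken DT40 Tdp1-/- cells stably complemented with human TDP1 were seeded at 400 cells/well in medium containing 20 nM camptothecin, exposed to pin-transferred compounds, and grown at 37 °C for at least 48 hr. Viability was read as ATP luminescence.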
# TGFb inhibitor – blocks TGF-b signaling. HepG2 CAGA-GFP TGF-b/SMAD3 reporter, GFP fluorescence, 18 h; TGF-beta stimulated, 500 pg/mL final. AID 588855. Potency, µM (highest dose often 46.1 µM), usual class: inhibitors. actives 1.2% (n = 410,000); also: nearly all actives have a fitted effect of over 65% in size
#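 HEPG2 CAGA-GFP, 1000 cells/well; 2 h settle, 37 C; cpd via pin tool; TGF-b 500 pg/mL final; 18 h, 37 C; GFP imaging ex488/em500-530; %Activity normalised to -TGF-b and +DMSO controls; CRC fit, curve class.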
# IL-1B inflam inh – inhibitors of inflammasome signaling (IL-1 beta secretion). actives 4.7% (n = 360,000). activity change, % at 57.5 µM. AID 743279. THP-1 LPS/ATP IL-1B secretion, AlphaLISA, 16 h; stronger effect = lower value; in the data active = activity change below about -50%; inconclusive = mostly about -30% to -49%
#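 THP-1 cells pretreated 1 hr with compounds (up to 57.5 uM final), then stimulated with LPS (250 ng/mL final) plus ATP (1.25 mM final); secreted IL-1B measured by AlphaLISA after 16 hr, decreased signal indicating inhibition.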
# HepG2 viability – HepG2 cytotoxicity, counter-screen for TGF-b inhibitors | Potency, µM (highest dose often 46.1 µM), most hits filed as cytotoxic | actives 0.76% (n = 410,000) | AID 588856 | HepG2 CAGA-GFP viability, ATP luminescence, 18 h
#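 HepG2 CAGA-GFP cells (1000/well, DMEM with 1% FBS) received compound, then TGF-beta at 500 pg/mL final, and were incubated 18 hours at 37 degrees C. Viability was read by CellTiter-Glo luminescence. Media-only wells were set as complete cell-killing and DMSO as no toxicity.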
# A number is an active result; - = inactive; ? = inconclusive; . = no result given; ! = not active in a repeat; [ ] = remark or other dose. Unless noted, calls follow the shape of the dose curve; as a rule, active = well fitted curve in the direction sought with a large enough effect; inconclusive = small, poorly fitted or top-dose-only effect, or another doubt; inactive = no such curve, though single readings can be large; an effect the other way counts as inactive or inconclusive.
SMILES,DT40 TDP1 no CPT,TDP1 inh,DT40 TDP1 CPT,TGFb inhibitor,IL-1B inflam inh,HepG2 viability
C=CCC1(CC=C)CCCN1C(=O)C1CCC(=O)N(CCc2ccc(Cl)cc2)C1 (stereo not given),13µM,-,18µM,?,-,-
CCCC1NC(=O)c2cccnc2-n2c1nc1cc(C)cc(C)c1c2=O (stereo not given),?,.,?,-,-,-
CC(=O)Nc1ccc(OC2=NS(=O)(=O)c3ccccc32)cc1,.,-,.,.,.,.
COC(=O)c1ccc(NC(=O)C2CCN(c3ncnc4c3nc3n4CCCCC3)CC2)cc1,?,-,?,-,.,-
O=C(NNc1ccc([N+](=O)[O-])cn1)Nc1ccc(N=Nc2ccccc2)cc1,?,.,?,-,-,-
CCc1c(C)sc2c1CCN(C(=O)Nc1ccc(F)c(Cl)c1)C2c1ccc(F)cc1 (stereo not given),16µM,-,?,?,.,-
O=C(CCNS(=O)(=O)c1ccccc1C(F)(F)F)N1CCCCCCC1,-,-,-,-,-,-
COc1ccc(C(=O)NC(=S)N(Cc2ccccc2)Cc2ccccc2)cc1,9.2µM,-,16.4µM,?,-,-
CCOc1ccc(NC(=O)CCCN2C(=S)NC(C)(C)CC2C)cc1 (stereo not given),-,-,-,-,-,-
CC(C)c1ccc(C(=O)Nc2ccc(N3CCOCC3)cc2)cc1,21µM,-,18µM,-,-,-
CNC(=O)c1ccc2nc(-c3cccc(C)c3)c(-c3cccc(C)c3)nc2c1,10µM,-,11µM,?,.,-
Cc1ccc(C2=NN(C(=O)CN3C(=O)c4ccccc4S3(=O)=O)C(c3ccco3)C2)cc1 (stereo not given),?,-,13µM,-,-,-
COc1cc(Cl)c(NS(=O)(=O)c2ccc3c(c2)CC(C)N3C(=O)C2CCC2)c(OC)c1 (stereo not given),5.8µM,-,6.51µM,?,.,-
CCCCNC(=O)C[C@@H]1C[C@@]2(C(=O)OC)CCCCC=C2N(Cc2cccc3ccccc23)C1=O,?,.,?,.,-,.
COc1cccc(C(C(=O)NCc2ccccc2)N(C(=O)Cn2nnc3ccccc32)c2cccc(C(C)=O)c2)c1 (stereo not given),-,-,-,-,.,-
O=CN/C=C/c1cc(O)ccc1O,4.61µM,7.94µM,4.11µM,-,-,-
Cc1nc2ccc(C(=O)N3CCOc4ccc(CN5CCOCC5)cc4C3)cc2nc1C,-,.,-[9.04 µM],.,.,.
COc1cccc(/C=N/Nc2snc(SC)c2C#N)c1O,2.59µM,-,2.91µM,10µM,?,-
COc1ccc(OC)c(-c2csc(NC(=O)C3=NN(c4ccccc4)C(=O)CC3)n2)c1,20.6µM,-,-,-,-,-
CC(C)N1CCC1(C)C(=O)Nc1cccc(C#N)c1 (stereo not given),-,.,-,-,-,-
CCN(CC)c1ncnc2c1ncn2[C@H]1CN(Cc2cccnc2)C[C@@H](CO)O1,-,.,-,-,-57,-
CC(=O)[C@H]1CC[C@H]2[C@@H]3CCC4=CC(=O)CC[C@]4(C)[C@H]3[C@H](O)C[C@]12C,16µM,-,?,-,-,-
CCOc1ccc(Br)cc1C1C(C(=O)Nc2ccccc2OC)=C(C)Nc2nnnn21 (stereo not given),-,-,-,-,.,-
NC(=S)c1csc(CCNC(=O)c2ccccc2)n1,-,.,-,-,-,-
C=CCNC(=O)C1CC1(c1cccc(C)c1)c1cccc(C)c1 (stereo not given),-,.,-,-,.,-
SMILES,DT40 TDP1 no CPT,TDP1 inh,DT40 TDP1 CPT,TGFb inhibitor,IL-1B inflam inh,HepG2 viability
Nc1ccc(Nc2ccncc2)cc1,-,.,-,-,-,-
CCOc1ccc2nc3sc(C(=O)N4CCOCC4)c(N)c3cc2c1,?,-,-,-,?,-
COc1ccc(Cn2cc(C(=O)c3ccc(F)cc3)c(=O)c3cc4c(cc32)OCCO4)cc1,?,-,?,-,.,-
Cc1ccc(C)c(S(=O)(=O)N2CCN(C(=O)C3CCN(c4ncnc5sc(C)c(C)c45)CC3)CC2)c1,10µM,-,15µM,?,?,-
COC(=O)[C@]12CCCCC=C1N(Cc1cccc3ccccc13)C(=O)[C@H](CC(=O)N1CCC(c3ccccc3)CC1)C2,15µM,.,?,.,-,.
COc1ccc(-c2csc(NC(=O)Nc3ccccc3)n2)cc1,-,.,-,-,-,-
COc1ccc(NS(=O)(=O)c2cc(NC(=O)C3=NN(c4ccccc4)C(=O)CC3)ccc2OC)cc1,0.184µM,-,?,-,-,-
CCN(CC)c1ccc(S(=O)(=O)N2CCCCC2)cc1NC(=O)C1CCC1,?,-,18µM,?,-,-
CCC1CCCCN1C(=O)CSc1nc2c([nH]c3ccccc32)c(=O)n1-c1ccc(OC)cc1 (stereo not given),18.4µM,-,?,-,.,-
COc1ccc(NC(=O)COc2cccc3c2CCN(C)C3=O)c(OC)c1,?,-,13µM,-,-,-
O=C(CCCCCn1c(=O)[nH]c2ccccc2c1=O)N1CCN(Cc2ccc3c(c2)OCO3)CC1,?,-,13µM,-,-,-
COc1ccc(NC(=O)CN(C)C(=O)c2c(C)nn(Cc3ccc(C)cc3)c2Cl)cc1,?,-,-,-,-,-
COc1ccc(C(=O)Nc2ccc(Cl)cc2C(=O)NCc2ccco2)cc1,6.5µM,-,5.2µM,-,-,-
COc1cc([C@@H]2c3cc4c(cc3C(OC3OC5COC(C)OC5C(O)C3O)C3COC(=O)[C@@H]32)OCO4)cc(OC)c1O (stereo not given in full),0.21µM,-,0.19µM,.,.,.
CCn1cc(C(=O)N2CCN(c3cccc(Cl)c3)CC2)c2cc(OC)c(OC)cc2c1=O,23.1µM,-,16.4µM,?,-,-
CCN(CC)CCNC(=O)c1[nH]c2ccc(OCc3ccccc3)cc2c1C,?,-,?,?,-95,-
Cc1ccc(C)c(N2N=C(C(=O)Nc3ccccc3N3CCOCC3)CCC2=O)c1,?,-,?,-,-,-
N/C(CS(=O)(=O)c1ccccn1)=N\OC(=O)c1ccc(Cl)cc1,-,-,-,-,-,-
O=C(CCCn1c2ccccc2c(=O)c2ccccc21)Nc1cccc(Cl)c1,16.4µM,-[12.3 µM],?,12.6µM,.,-
CC(=O)N1c2ccc(S(=O)(=O)N3CCCC3C(=O)Nc3ccc(C)cc3)cc2CC1C (stereo not given),?,.,?,-,-,-
O=C1CN(C(=O)c2ccc(S(=O)(=O)N3CCCC3)cc2)C(c2ccc(F)cc2)c2cc(F)ccc2N1 (stereo not given),?,-,?,-,.,-
Nc1cc(OC(=O)c2c(F)cccc2Cl)nn1S(=O)(=O)c1ccccc1,-,-,-,-,-93.5,-
CCN(CC)C(=O)CSc1nc2ccccc2c(=O)n1CC,-,-,?,-,-,-
COc1ccc(Cl)cc1N1C(=O)/C(=C/c2sccc2C)N=C1SCC(=O)NC1CC1,16µM,.,?,-,-70,-

# Source: PubChem (National Center for Advancing Translational Sciences (NCATS))
